From ChEMBL document CHEMBL1157539, “Thousands of chemical starting points for antimalarial lead identification” (Nature, 2010)

How the values were obtained:
Assay type in all cases: functional
Plasmodium falciparum [1] = assay: GSK_TCMDC: Inhibition of Plasmodium falciparum 3D7 in whole red blood cells, using parasite LDH activity as an index of growth. Test compounds present at 2uM
Plasmodium falciparum [2] = assay: GSK_TCMDC: Inhibition of Plasmodium falciparum Dd2 in whole red blood cells, using parasite LDH activity as an index of growth. Test compounds present at 2uM
HepG2 = assay: GSK_TCMDC: Percent inhibition of human HepG2 cell line. Test compounds present at 10uM.

| Structure (SMILES) | Inhibition (Plasmodium falciparum [1]) | Inhibition (Plasmodium falciparum [2]) | Inhibition (HepG2) |
| --- | --- | --- | --- |
| Cc1ccccc1CCNC(=O)c1ccc(N2CCN(c3ccncc3)CC2)nc1.O=C(O)C(F)(F)F | 95% | 20% | 10% |
| O=C1c2ccc([N+](=O)[O-])cc2C(=O)N1c1ccc2[nH]ncc2c1 | 87% | 0% | 11% |
| N=C(/N=C(/NCCCCCCN/C(=N\C(=N)Nc1ccc(Cl)cc1)N1CCCCC1)N1CCCCC1)Nc1ccc(Cl)cc1 | 100% | 98% | 0% |
| COCCn1c(-c2nc(-c3ccc(F)cc3)cnc2N)nc2ccccc21 | 98% | 98% | 16% |
